Several values for one entry are separate records, joined by “and”; a condition that tells them apart may be missing. Identical values can stand only once. Inconclusive results are not listed. More than one record can exist for a structure, and the calls need not agree. Activity calls are given as the source filed them. How the source made its calls, unless noted: active means hit-call score of the fitted dose curve at least 0.9, where 1 is the maximum; inactive means score below 0.9.
Experiments:
[1] = molecular target: Glucocorticoid receptor (Homo sapiens) (UniProt P04150); experiment: ATG_GR_TRANS: Attagene TRANS-FACTORIAL HepG2 Assay for human Glucocorticoid Receptor (GR) (AID 2282978; active means hit-call score of the fitted dose curve at least 0.9, where 1 is the maximum;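 further: activators score as hits since higher reporter transcript over DMSO is fitted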); conditions: HepG2 Attagene TRANS GR reporter, mRNA transcription
Chain of Glucocorticoid receptor (Homo sapiens) (P04150 whole entry, looked up, the tested form may be a part): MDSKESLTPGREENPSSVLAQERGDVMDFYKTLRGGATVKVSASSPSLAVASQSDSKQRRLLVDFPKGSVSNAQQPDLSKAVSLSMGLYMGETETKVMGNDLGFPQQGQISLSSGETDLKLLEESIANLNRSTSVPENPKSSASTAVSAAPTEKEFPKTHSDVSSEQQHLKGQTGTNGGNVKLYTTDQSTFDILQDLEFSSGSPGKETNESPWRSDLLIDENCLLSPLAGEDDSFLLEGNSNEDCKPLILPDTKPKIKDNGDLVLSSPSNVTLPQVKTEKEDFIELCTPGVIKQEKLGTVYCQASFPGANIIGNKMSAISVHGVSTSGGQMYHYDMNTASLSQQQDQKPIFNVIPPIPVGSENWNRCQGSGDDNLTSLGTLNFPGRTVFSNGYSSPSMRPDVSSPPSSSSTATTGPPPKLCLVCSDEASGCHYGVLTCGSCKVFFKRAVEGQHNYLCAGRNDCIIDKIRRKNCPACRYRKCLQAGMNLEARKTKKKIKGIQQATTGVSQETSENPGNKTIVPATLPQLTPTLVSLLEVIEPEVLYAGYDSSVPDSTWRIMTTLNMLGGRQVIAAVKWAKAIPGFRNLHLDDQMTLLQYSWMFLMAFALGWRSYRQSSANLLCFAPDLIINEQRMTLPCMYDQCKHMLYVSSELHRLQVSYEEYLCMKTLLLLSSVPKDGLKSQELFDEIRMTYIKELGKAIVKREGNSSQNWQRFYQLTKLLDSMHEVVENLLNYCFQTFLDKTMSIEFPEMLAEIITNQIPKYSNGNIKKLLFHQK
Method in brief: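 Readout is reporter transcript from a chimeric GR-Gal4 acting on GAL4-UAS in transfected human HepG2 liver cells after 24 h exposure, quantified by RT-PCR and capillary electrophoresis. Activation fitted upward against DMSO.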

[2] = molecular target: Hepatocyte nuclear factor 4-alpha (Homo sapiens) (UniProt P41235); experiment: ATG_HNF4a_TRANS: Attagene TRANS-FACTORIAL HepG2 Assay for human Hepatocyte Nuclear Factor 4 alpha (HNF4a) (AID 2282982; active means hit-call score of the fitted dose curve at least 0.9, where 1 is the maximum); conditions: HepG2 HNF4a transactivation reporter, mRNA readout
Chain of Hepatocyte nuclear factor 4-alpha (Homo sapiens) (P41235 whole entry, looked up, the tested form may be a part): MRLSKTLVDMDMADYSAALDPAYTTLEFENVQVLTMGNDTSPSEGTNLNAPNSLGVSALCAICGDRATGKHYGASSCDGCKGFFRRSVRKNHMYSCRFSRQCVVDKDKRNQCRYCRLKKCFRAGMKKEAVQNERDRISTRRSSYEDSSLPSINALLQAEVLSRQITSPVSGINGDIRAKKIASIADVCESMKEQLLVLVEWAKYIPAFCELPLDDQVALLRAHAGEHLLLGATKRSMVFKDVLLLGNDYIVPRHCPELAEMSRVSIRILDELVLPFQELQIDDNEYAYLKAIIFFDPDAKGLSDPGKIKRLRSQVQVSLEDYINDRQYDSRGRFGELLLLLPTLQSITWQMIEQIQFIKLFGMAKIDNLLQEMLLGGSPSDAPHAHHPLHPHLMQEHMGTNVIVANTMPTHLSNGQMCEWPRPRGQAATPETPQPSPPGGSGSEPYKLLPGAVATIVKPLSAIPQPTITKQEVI
Method in brief: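 HepG2 cells transiently transfected with multiplexed GAL4-UAS reporter units responsive to chimeric NR-GAL4 proteins; compound exposure 24 h. Reporter mRNA quantified by RT-PCR, 6-FAM labelling, HpaI digestion and capillary electrophoresis; gain of signal versus DMSO baseline.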

[3] = ATG_M_06_TRANS: Attagene TRANS-FACTORIAL HepG2 Assay for M06 Transcription Factor (Internal Marker) (AID 2282983; active means hit-call score of the fitted dose curve at least 0.9, where 1 is the maximum); conditions: HepG2 Attagene TRANS M06 internal marker reporter
Method in brief: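 Transfect HepG2 with MRTUs → dose compounds 24 h → isolate RNA, oligo(dT) RT → PCR with reporter primers → 6-FAM primer extension → HpaI digest → CE fragment analysis. Positive direction vs DMSO.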

[4] = ATG_M_32_TRANS: Attagene TRANS-FACTORIAL HepG2 Assay for M32 Transcription Factor (Internal Marker) (AID 2282984; active means hit-call score of the fitted dose curve at least 0.9, where 1 is the maximum;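 further: transcript level of a background control reporter unit measured by RT-PCR and capillary electrophoresis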); conditions: HepG2 Attagene TRANS M32 internal marker reporter
Method in brief: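 HepG2 cells transiently transfected with multiple GAL4-UAS reporter transcription units, dosed for 24 hours; reporter mRNA quantified by RT-PCR, 6-FAM primer extension, HpaI digestion and capillary electrophoresis. Gain-of-signal fitted versus DMSO baseline; internal background-control marker.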

[5] = molecular target: Nuclear receptor subfamily 4 group A member 2 (Homo sapiens) (UniProt P43354); experiment: ATG_NURR1_TRANS: Attagene TRANS-FACTORIAL HepG2 Assay for human Nuclear Receptor Related Protein 1 (NURR1) (AID 2282985; active means hit-call score of the fitted dose curve at least 0.9, where 1 is the maximum); conditions: HepG2 Attagene TRANS reporter, mRNA readout
Chain of Nuclear receptor subfamily 4 group A member 2 (Homo sapiens) (P43354 whole entry, looked up, the tested form may be a part): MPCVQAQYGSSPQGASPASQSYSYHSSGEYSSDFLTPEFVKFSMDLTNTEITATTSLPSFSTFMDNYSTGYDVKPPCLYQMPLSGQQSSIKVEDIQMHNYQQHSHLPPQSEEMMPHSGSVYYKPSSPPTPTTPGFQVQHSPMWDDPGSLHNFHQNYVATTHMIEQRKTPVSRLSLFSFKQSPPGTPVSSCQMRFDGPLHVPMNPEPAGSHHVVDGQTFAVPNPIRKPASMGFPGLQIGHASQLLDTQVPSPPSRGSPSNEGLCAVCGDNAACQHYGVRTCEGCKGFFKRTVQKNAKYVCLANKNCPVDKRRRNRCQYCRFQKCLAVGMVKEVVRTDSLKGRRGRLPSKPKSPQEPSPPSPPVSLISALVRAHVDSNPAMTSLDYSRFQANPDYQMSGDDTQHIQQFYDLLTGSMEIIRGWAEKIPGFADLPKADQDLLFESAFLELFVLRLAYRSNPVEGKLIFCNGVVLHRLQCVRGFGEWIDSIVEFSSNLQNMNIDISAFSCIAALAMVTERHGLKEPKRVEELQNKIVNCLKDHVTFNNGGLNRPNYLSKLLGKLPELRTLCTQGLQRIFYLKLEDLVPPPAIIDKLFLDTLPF
Method in brief: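 HepG2 cells transiently transfected with GAL4-UAS reporter units and chimeric NR-Gal4 constructs; chemical exposure 24 h. Reporter mRNA quantified by RT-PCR, fluorescent labelling and capillary electrophoresis; gain of signal fitted relative to DMSO baseline.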

[6] = molecular target: Transcriptional activator Myb (Homo sapiens) (UniProt P10242); experiment: ATG_Myb_CIS: Attagene CIS-FACTORIAL HepG2 Assay for human Myeloblastosis (Myb) Proto-Oncogene Transcription Factor (AID 2282986); conditions: HepG2 Attagene CIS-FACTORIAL Myb reporter transcription; actives raise or lower the signal
Chain of Transcriptional activator Myb (Homo sapiens) (P10242 whole entry, looked up): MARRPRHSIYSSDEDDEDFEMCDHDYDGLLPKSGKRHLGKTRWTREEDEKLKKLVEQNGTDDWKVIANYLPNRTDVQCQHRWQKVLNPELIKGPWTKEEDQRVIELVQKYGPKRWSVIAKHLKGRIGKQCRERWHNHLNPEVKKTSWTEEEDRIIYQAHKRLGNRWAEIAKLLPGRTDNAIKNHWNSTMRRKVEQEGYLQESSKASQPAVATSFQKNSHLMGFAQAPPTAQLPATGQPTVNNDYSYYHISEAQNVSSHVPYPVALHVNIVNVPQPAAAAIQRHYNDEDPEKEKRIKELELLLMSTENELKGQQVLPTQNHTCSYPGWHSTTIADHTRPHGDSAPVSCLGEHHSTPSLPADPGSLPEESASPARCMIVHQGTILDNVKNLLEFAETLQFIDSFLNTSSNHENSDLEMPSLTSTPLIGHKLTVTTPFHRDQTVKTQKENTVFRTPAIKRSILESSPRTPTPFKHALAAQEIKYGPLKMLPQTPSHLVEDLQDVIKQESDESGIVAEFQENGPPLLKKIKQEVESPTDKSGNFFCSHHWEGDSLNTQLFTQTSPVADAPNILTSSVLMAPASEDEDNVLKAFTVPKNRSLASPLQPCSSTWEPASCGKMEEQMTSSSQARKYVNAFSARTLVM
Method in brief: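 Reporter mRNA is quantified by RT-PCR and capillary electrophoresis 24 h after dosing HepG2 cells transfected with cis-regulated reporter units, which track endogenous transcription factor activity. Gain and loss of signal are fitted versus DMSO baseline.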

[7] = ATG_NFI_CIS: Attagene CIS-FACTORIAL HepG2 Assay for human Nuclear Factor I (NFI) (AID 2282989); conditions: HepG2 cis-regulatory reporter, NFI response element transcription; actives raise or lower the signal
Method in brief: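 Transient MRTU transfection of HepG2 → 24 h chemical dosing → total RNA, oligo(dT) RT → PCR, 6-FAM primer extension, HpaI cut → capillary electrophoresis. Endpoint fitted bidirectionally relative to DMSO.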

[8] = ATG_NF_kB_CIS: Attagene CIS-FACTORIAL HepG2 Assay for human Nuclear Factor Kappa B (NF-kB) (AID 2282991); conditions: HepG2 Attagene cis-factorial NF-kB reporter mRNA; actives raise or lower the signal
Method in brief: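 Readout is reporter transcript level, gain or loss versus DMSO, measured 24 h post-dose via RT-PCR, fluorescent labelling and capillary electrophoresis. Human HepG2 liver cells carried transiently transfected CIS reporter constructs reflecting endogenous factors.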

[9] = ATG_NRF2_ARE_CIS: Attagene CIS-FACTORIAL HepG2 Assay for human Nuclear Factor Erythroid 2 Related Factor 2 (NFR2) response to Antioxidant Response Elements (ARE) (AID 2282992); conditions: HepG2 Attagene ARE/NRF2 reporter, transcription factor activity; actives raise or lower the signal;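 on AC50: reporter mRNA level measured by RT-PCR and capillary electrophoresis fluorescence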
Method in brief: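 Cis-factorial assay: transfected HepG2 reporter library, 24 h dosing, mRNA readout via RT-PCR/CE; DMSO-referenced bidirectional analysis.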

[10] = ATG_Oct_MLP_CIS: Attagene CIS-FACTORIAL HepG2 Assay for human Octamer-Binding Transcription Factor (Oct) (AID 2282993); conditions: HepG2 Attagene cis-factorial Oct reporter, mRNA; actives raise or lower the signal
Method in brief: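 Transient MRTU transfection of HepG2 → 24 h compound treatment → RNA isolation, reverse transcription, PCR → 6-FAM primer extension, HpaI digest → capillary electrophoresis. Activity fitted both directions against DMSO.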

[11] = BSK_3C_TissueFactor: BioMAP Diversity Plus: 3C Assay for Tissue Factor Biomarker Activity (AID 2282997); conditions: BioMAP 3C HUVEC, tissue factor biomarker readout; actives raise or lower the signal
Method in brief: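 ELISA read-out of Tissue Factor levels on human umbilical vein endothelium collected 24 h after chemical dosing. Gain or loss of signal was fitted relative to DMSO.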

[12] = BSK_3C_uPAR: BioMAP Diversity Plus: 3C Assay for Urokinase-type plasminogen activator receptor (uPAR) Biomarker Activity (AID 2282998); conditions: BioMAP 3C HUVEC, uPAR biomarker ELISA; actives raise or lower the signal
Method in brief: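 ELISA readout of uPAR on human vascular endothelium (umbilical vein primary cells), taken 24 h after chemical dosing. Increases and decreases are both fitted relative to DMSO vehicle.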

[13] = BSK_3C_VCAM1: BioMAP Diversity Plus: 3C Assay for Vascular cell adhesion molecule 1 (VCAM1) Biomarker Activity (AID 2282999); conditions: BioMAP 3C HUVEC, VCAM1 ELISA, cytokine-stimulated; actives raise or lower the signal
Method in brief: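 Human umbilical vein endothelial cells were dosed with compound for 24 h, after which cell-surface VCAM-1 was quantified by ELISA. Bidirectional curve fitting used DMSO as negative control and activity baseline.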

[14] = molecular target: Oxysterols receptor LXR-beta (Homo sapiens) (UniProt P55055); experiment: ATG_LXRb_TRANS: Attagene TRANS-FACTORIAL HepG2 Assay for human Liver X Receptor beta (LXRb) (AID 2282981; active means hit-call score of the fitted dose curve at least 0.9, where 1 is the maximum); conditions: HepG2 Attagene TRANS GAL4-LXRb reporter, mRNA
Chain of Oxysterols receptor LXR-beta (Homo sapiens) (P55055 whole entry, looked up, the tested form may be a part): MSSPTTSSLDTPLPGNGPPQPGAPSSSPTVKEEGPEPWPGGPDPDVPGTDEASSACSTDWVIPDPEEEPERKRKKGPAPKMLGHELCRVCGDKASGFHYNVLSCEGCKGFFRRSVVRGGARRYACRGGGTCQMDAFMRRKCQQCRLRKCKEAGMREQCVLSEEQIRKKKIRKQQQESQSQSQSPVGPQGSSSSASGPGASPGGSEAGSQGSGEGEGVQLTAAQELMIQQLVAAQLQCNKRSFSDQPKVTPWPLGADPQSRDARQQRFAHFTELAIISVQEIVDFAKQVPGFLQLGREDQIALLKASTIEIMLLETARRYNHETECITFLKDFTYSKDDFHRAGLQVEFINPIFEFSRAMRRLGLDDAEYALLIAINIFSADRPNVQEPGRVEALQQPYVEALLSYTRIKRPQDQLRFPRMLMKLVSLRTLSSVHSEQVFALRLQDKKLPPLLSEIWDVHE
Method in brief: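 HepG2 cells transiently transfected with multiple reporter transcription units carrying chimeric NR-Gal4 proteins acting on GAL4-UAS reporters; compound exposure 24 h. Reporter mRNA quantified by RT-PCR, 6-FAM labelling, HpaI digestion and capillary electrophoresis; gain of signal versus DMSO.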

[15] = molecular target: Nuclear respiratory factor 1 (Homo sapiens) (UniProt Q16656); experiment: ATG_NRF1_CIS: Attagene CIS-FACTORIAL HepG2 Assay for human Nuclear Respiratory Factor 1 (NRF1) Orphan Gene (AID 2282987); conditions: HepG2 NRF1 cis-element reporter, Attagene multiplex; actives raise or lower the signal
Chain of Nuclear respiratory factor 1 (Homo sapiens) (Q16656 whole entry, looked up): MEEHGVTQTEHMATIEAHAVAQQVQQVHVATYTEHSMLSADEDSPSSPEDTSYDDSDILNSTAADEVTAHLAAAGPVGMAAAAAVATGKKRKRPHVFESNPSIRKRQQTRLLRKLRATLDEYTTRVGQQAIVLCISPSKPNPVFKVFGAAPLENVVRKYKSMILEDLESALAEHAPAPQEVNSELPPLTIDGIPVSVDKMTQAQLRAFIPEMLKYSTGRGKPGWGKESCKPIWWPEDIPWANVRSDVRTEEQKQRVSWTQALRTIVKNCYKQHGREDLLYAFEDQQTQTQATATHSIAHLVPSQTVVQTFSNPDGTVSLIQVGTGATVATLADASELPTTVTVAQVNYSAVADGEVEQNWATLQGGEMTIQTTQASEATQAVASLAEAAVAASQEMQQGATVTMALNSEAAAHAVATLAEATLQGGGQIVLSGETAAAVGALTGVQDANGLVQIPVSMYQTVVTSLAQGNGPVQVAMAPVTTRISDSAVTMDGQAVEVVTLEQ
Method in brief: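 Endogenous NRF1-driven reporter transcription in transfected HepG2 cells after 24 h treatment. Readout: RT-PCR products, 6-FAM labelled and resolved by capillary electrophoresis; changes fitted both directions relative to DMSO.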

[16] = molecular target: Myc proto-oncogene protein (Homo sapiens) (UniProt P01106); experiment: ATG_Myc_CIS: Attagene CIS-FACTORIAL HepG2 Assay for human Myelocytomatosis (Myc) Proto-Oncogene Transcription Factor (AID 2282990); conditions: HepG2, Attagene cis-reporter transcription factor activity; actives raise or lower the signal
Chain of Myc proto-oncogene protein (Homo sapiens) (P01106 whole entry, looked up): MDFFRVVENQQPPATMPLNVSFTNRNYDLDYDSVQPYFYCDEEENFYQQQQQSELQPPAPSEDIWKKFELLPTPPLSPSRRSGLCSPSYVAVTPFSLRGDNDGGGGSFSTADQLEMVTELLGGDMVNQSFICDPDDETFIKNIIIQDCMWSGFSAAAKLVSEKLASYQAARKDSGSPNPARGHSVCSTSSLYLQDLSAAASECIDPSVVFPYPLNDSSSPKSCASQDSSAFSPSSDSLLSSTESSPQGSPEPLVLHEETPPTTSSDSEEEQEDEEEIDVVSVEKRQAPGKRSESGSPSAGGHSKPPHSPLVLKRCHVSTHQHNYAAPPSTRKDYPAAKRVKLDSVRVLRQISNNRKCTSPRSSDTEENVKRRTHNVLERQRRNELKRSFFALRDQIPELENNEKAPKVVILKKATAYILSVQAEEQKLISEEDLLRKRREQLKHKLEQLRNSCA
Method in brief: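 DMSO-normalised, bidirectionally fitted reporter mRNA signal. HepG2 cells transfected with cis reporter constructs, treated 24 h; transcripts detected by RT-PCR, 6-FAM primer extension and CE.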

[17] = molecular target: Cellular tumor antigen p53 (Homo sapiens) (UniProt P04637); experiment: ATG_p53_CIS: Attagene CIS-FACTORIAL HepG2 Assay for human p53 Transcription Factor (AID 2282994); conditions: HepG2 p53 cis-element reporter, Attagene mRNA; actives raise or lower the signal
Method in brief: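 Using HepG2 hepatoma cells carrying cis-acting multiplexed reporters, mRNA induction is detected after a 24 h exposure. Gain- and loss-of-signal responses are fitted relative to DMSO-treated cells.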

[18] = molecular target: Bile acid receptor (Homo sapiens) (UniProt Q96RI1); experiment: ATG_FXR_TRANS: Attagene TRANS-FACTORIAL HepG2 Assay for Farnesoid X Receptor (FXR) (AID 2282979; active means hit-call score of the fitted dose curve at least 0.9, where 1 is the maximum;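 further: hits raise reporter mRNA above DMSO so AC50 marks FXR activation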); conditions: HepG2 Attagene TRANS FXR-GAL4 reporter transcription
Chain of Bile acid receptor (Homo sapiens) (Q96RI1 whole entry, looked up, the tested form may be a part): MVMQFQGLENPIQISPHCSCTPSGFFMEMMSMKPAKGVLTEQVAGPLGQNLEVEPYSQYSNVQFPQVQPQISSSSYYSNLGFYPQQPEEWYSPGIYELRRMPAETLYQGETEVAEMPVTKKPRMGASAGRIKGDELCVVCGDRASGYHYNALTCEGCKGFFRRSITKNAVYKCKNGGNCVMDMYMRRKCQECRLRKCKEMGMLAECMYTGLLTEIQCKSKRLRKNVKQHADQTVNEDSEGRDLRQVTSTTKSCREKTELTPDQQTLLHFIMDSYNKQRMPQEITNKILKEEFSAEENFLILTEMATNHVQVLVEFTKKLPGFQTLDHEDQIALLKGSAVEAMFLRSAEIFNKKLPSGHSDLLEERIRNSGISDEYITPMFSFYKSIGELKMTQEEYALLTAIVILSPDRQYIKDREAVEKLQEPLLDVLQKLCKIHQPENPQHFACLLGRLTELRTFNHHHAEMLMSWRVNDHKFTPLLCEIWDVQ
Method in brief: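 Transient transfection of HepG2 with multiplexed GAL4-UAS reporter units; exogenous FXR-GAL4 chimera. Dose 24 h → TriZol RNA → oligo(dT) RT → PCR, 6-FAM primer extension, HpaI cut → CE. Gain vs DMSO.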

[19] = molecular target: Oxysterols receptor LXR-alpha (Homo sapiens) (UniProt Q13133); experiment: ATG_LXRa_TRANS: Attagene TRANS-FACTORIAL HepG2 Assay for human Liver X Receptor alpha (LXRa) (AID 2282980; active means hit-call score of the fitted dose curve at least 0.9, where 1 is the maximum); conditions: HepG2 Attagene TRANS reporter, LXRa transactivation
Chain of Oxysterols receptor LXR-alpha (Homo sapiens) (Q13133 whole entry, looked up, the tested form may be a part): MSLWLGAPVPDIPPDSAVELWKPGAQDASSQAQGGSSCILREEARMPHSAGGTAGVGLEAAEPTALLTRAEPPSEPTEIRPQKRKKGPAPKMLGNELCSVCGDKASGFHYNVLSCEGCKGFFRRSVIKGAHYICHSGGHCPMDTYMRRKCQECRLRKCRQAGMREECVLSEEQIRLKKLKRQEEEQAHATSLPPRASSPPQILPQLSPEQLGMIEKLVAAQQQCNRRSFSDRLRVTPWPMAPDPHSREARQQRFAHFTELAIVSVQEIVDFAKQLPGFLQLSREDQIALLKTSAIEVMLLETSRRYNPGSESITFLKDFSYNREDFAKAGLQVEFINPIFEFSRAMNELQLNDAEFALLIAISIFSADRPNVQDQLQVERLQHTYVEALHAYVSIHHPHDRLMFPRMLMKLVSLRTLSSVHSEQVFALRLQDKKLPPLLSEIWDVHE
Method in brief: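 Transfect HepG2 with GAL4-UAS multiplex reporter constructs (TRANS format, chimeric receptor-GAL4); treat 24 h; extract RNA, reverse-transcribe, PCR-amplify, FAM-label, HpaI-digest; resolve fragments by capillary electrophoresis. Upward response vs DMSO.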

Measured: AC50

O=C(c1ccc(OCCN2CCCCC2)cc1)c1c(-c2ccc(O)cc2)sc2cc(O)ccc12
active: [6] 18.5 µM | [7] 8.99 µM and 16.7 µM | [9] 6.44 µM [middle of 4 runs] | [10] 8.87 µM [middle of 4 runs] | [11] 34.6 µM | [12] 22.3 µM | [13] 35.4 µM
inactive: [1] | [2] | [3] | [4] | [5] | [6] | [7] | [8] | [9] | [10]

O=C(OCc1ccccc1)c1ccccc1O
inactive: [1] | [14] | [2] | [4] | [6] | [15] | [16] | [8] | [10]
active: [7] 178 µM | [9] 64.4 µM | [17] 145 µM

CC(=O)C1C(=O)C=C(C)OC1=O (configuration not stated)
not listed: [1] | [2] | [8] | [11] | [12] | [13] | [14] | [19]
inactive: all other assays above

CC(C)(CO)CO
not listed: [4] | [5] | [8] | [14] | [18] | [19]
inactive: all other assays above

NC(=O)c1c(Cl)cccc1Cl
active: [11] 0.0671 µM
not listed: [1] | [4] | [5] | [14] | [15] | [17] | [19]
inactive: all other assays above

CCn1cc(C(=O)O)c(=O)c2ccc(C)nc21
not listed: [1] | [2] | [4] | [5] | [7] | [14] | [17] | [19]
inactive: all other assays above

CC(C)COC(=O)c1ccccc1O
not listed: [2] | [4] | [11] | [12] | [13] | [14] | [18] | [19]
inactive: all other assays above

[Cl][Dy]([Cl])[Cl]
inactive: [18] | [19] | [14] | [2] | [6] | [15] | [16] | [8] | [9] | [10]

CCC(=O)OC/C=C(\C)CCC=C(C)C
inactive: [1] | [2] | [3] | [6] | [15] | [16] | [8] | [9] | [10] | [17]

CCCCOCCOCCO
not listed: [2] | [14] | [15] | [18] | [19]
inactive: all other assays above

c1ccc2c(c1)-c1ccc3ccc4cccc5cc-2c1c3c45
active: [9] 0.205 µM | [11] 0.0352 µM | [12] 0.667 µM
not listed: [1] | [14] | [19]
inactive: all other assays above

CCC(=O)OCC=Cc1ccccc1
active: [9] 36.3 µM | [12] 20 µM
not listed: [1] | [5] | [19]
inactive: all other assays above

S=c1[nH][nH]c(=S)s1
inactive: [1] | [5] | [6] | [16] | [8] | [9] | [10] | [17]

C=CCOCC(O)CO (configuration not stated)
active: [6] 152 µM | [16] 137 µM
inactive: [18] | [19] | [2] | [3] | [15] | [9] | [10] | [17]

CC1=C(C=O)C(C)(C)CCC1
not listed: [1] | [2] | [4] | [5] | [11] | [12] | [13] | [17]
inactive: all other assays above

CC(C)(C)c1cccc(O)c1
active: [12] 0.016 µM
not listed: [2] | [4] | [14] | [18] | [19]
inactive: all other assays above

CC1=CCC(C(C)(C)O)CC1 (configuration not stated)
not listed: [1] | [2] | [4] | [11] | [12] | [13] | [14] | [19]
inactive: all other assays above
